PPC-1+TRAIL kill: compounds killing PPC-1 cancer cells with TRAIL present, primary screen, TRAIL potentiator project, ATPLite luminescence, uHTS | PPC-1 cells + TRAIL, ATPLite viability luminescence | cell killing (% activity), % at 4 µM or 5 µM | 0.41% of 220,000 active;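 active = cell killing above 50% in the first pass at 4 µM, then a duplicate retest at 5 µM averaging 50% or more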
STAT1 blocker: STAT1 signaling inhibitors, primary screen, cell-based, HTS, luciferase reporter. AID 920, 2007. 0.35% of 200,000 active. NIH 3T3 STAT1-luciferase reporter, IFN-gamma, luminescence. inhibition, % at 5.5 µM;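 active = inhibition above a set limit, the mean inhibition across all tested compounds plus 3 SD, cut at about 34% in these data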
HSP90 refold inh: HSP90 inhibitors, primary screen, cell lysate, luminescence | 0.91% of 290,000 active | inhibition, % at 5.6 µM | Rabbit reticulocyte lysate, luciferase refolding luminescence, 3 h;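 active = inhibition above the screen-wide mean plus 3 SD, computed separately per campaign, cut at about 16% in these data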;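 note: inhibitors lower the luminescence because luciferase stays unfolded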
HSF1 inhib: HSF1 inhibitors in luciferase reporter cells, primary screen, cell-based, NIH3T3, luminescence; NIH3T3-HGL HSE-luciferase, MG132-induced, luminescence 8 h; stronger effect = lower value; activity change, negative = inhibition, % at 7.5 µM (by protocol); 0.77% of 300,000 active;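 active = more than half of replicate wells show activity change below -50%, luminescence cut by over half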;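 note: luciferase reports HSF-1 transcriptional activity via heat shock element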
STAT3 inh-1: IL-6 driven STAT3 reporter inhibitors, primary screen, U3A cells, luciferase, luminescence, MLSCN library; inhibition, % at 5.5 µM; AID 862, 2007; 0.89% of 190,000 active; IL-6 STAT3-luciferase reporter; host cell line lacks STAT1;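 active = inhibition above the mean inhibition across all screened compounds plus 3 SD, cut at about 44% in these data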
TRAIL sens C8: viability loss with TRAIL in NB7+C8 cells, primary screen, TRAIL sensitizer project, cell-based, ATPlite luminescence. inhibition (viability loss, TRAIL sensitization), % at 10 µM. AID 624354, 2012. 1% of 360,000 active;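 active = compounds causing at least 50% loss of cell viability in the single-dose screen, relative to plate controls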
STAT3 inh-2: STAT3 reporter inhibitors, retest of hits, confirmation, U3A cells, luciferase, luminescence; shares compounds with STAT3 inh-1; IL-6 STAT3 luciferase reporter; cell line lacks STAT1; inhibition, % at 5.7 µM; 45% of 1,200 active; AID 1265, 2008;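 active = inhibition above the hit cutoff computed for the primary STAT3 screen, cut at about 44% in these data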
NFkB inh 2: NF-kB reporter inhibitors in human cells, confirmation, counter-screen for STAT3 inhibitor project, cell-based, HEK293T, luciferase, TNF-alpha stimulus; shares compounds with STAT3 inh-1; TNF-alpha induced; inhibition, % at 5.7 µM; 36% of 1,200 active; AID 1308, 2008;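 active = inhibition above the mean of solvent-only control wells plus 3 SD, cutoff set per campaign, cut at about 13% in these data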
STAT1 inh 2: STAT1 reporter inhibitors, IFN-gamma induced, confirmation, counter-screen for STAT3 inhibitor project, cell-based, NIH 3T3, luciferase luminescence; shares compounds with STAT3 inh-1; NIH 3T3 STAT1-luciferase reporter; inhibition, % at 5.7 µM; 27% of 1,200 active;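 active = inhibition above the mean plus 3 SD of solvent-only control wells, limit set per screening run, cut at about 16% in these data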
Large screens that a line does not name were inactive (follow-up assays come after a bar, where shown). An excerpt weighted towards active compounds, which were near 2.4% of everything screened.

Cc1nc2sccn2c1-c1csc(NCc2ccccc2)n1	STAT3 inh-1 66 | STAT3 inh-2 51 | NFkB inh 2 inactive | STAT1 inh 2 inactive
CC(C)(C)OC(=O)N1CCC[C@@H]1C(=O)NCc1ccccc1Cl	none (no result: PPC-1+TRAIL kill, STAT1 blocker, HSP90 refold inh, HSF1 inhib, STAT3 inh-1)
CC1(Oc2ccc(CC#N)cc2)CCN(Cc2ccc(-n3ccnc3)cc2)C1 (stereo not given)	none (no result: PPC-1+TRAIL kill, STAT1 blocker, HSP90 refold inh, HSF1 inhib, STAT3 inh-1)
Cc1cccnc1C1=NOC(Cc2ccccc2)C(=O)N1C (stereo not given)	none (no result: PPC-1+TRAIL kill, STAT1 blocker, HSP90 refold inh, HSF1 inhib, STAT3 inh-1)
O=C(COc1ccc(Cl)cc1)Nc1ccc(N2CCN(C(=O)c3ccco3)CC2)cc1	STAT3 inh-1 61 | STAT3 inh-2 inactive | NFkB inh 2 inactive | STAT1 inh 2 inactive
COc1ccc(Nc2nc(N3CCCCC3)c3ccccc3n2)cc1	STAT3 inh-1 47 | STAT3 inh-2 49 | NFkB inh 2 inactive | STAT1 inh 2 27
CC1C/C(=C/c2ccccn2)C(=O)/C(=C/c2ccccn2)C1 (stereo not given)	STAT3 inh-1 56 | STAT3 inh-2 inactive | NFkB inh 2 inactive | STAT1 inh 2 inactive
CCn1c(=O)c2cc(C(=O)N3CCOCC3)sc2c2ccccc21	none
CC(C)(C)c1ccc(CC(=O)N2CCC2(C)C(=O)NS(=O)(=O)c2ccc(Cl)cc2)cc1 (stereo not given)	none (no result: PPC-1+TRAIL kill, STAT1 blocker, HSP90 refold inh, HSF1 inhib, STAT3 inh-1)
C=CCN=C1NN=C(c2cc(C)n(CC=C)c2C)CS1	STAT3 inh-1 74, TRAIL sens C8 52 | STAT3 inh-2 50 | NFkB inh 2 26 | STAT1 inh 2 inactive
Cc1ccc(Cn2ncc3c(N4CCN(Cc5ccc(Cl)cc5)CC4)ncnc32)cc1	STAT3 inh-1 54 | STAT3 inh-2 49 | NFkB inh 2 25 | STAT1 inh 2 inactive
COc1ccc(OCC(=O)Nc2ccc(N3CCN(C(=O)c4ccco4)CC3)cc2)cc1	none
COc1ccc(N2CCCC2=O)cc1S(=O)(=O)N1CCOCC1	none (no result: PPC-1+TRAIL kill, STAT1 blocker, HSP90 refold inh, HSF1 inhib, STAT3 inh-1)
Cc1ccc(Oc2ccc(C(=O)NCc3ccncc3)cc2)cc1	STAT3 inh-1 52 | STAT3 inh-2 44 | NFkB inh 2 inactive | STAT1 inh 2 inactive
CC(=O)N1CCN(c2ccc(NC(=O)COc3ccc(Cl)cc3Cl)cc2)CC1	STAT3 inh-1 60 | STAT3 inh-2 inactive | NFkB inh 2 inactive | STAT1 inh 2 inactive
O=C(Nc1ccccc1)C1Cc2c(-c3cccc(F)c3)ccnc2O1 (stereo not given)	none (no result: PPC-1+TRAIL kill, STAT1 blocker, HSP90 refold inh, HSF1 inhib, STAT3 inh-1)
Cc1cc(C(=O)O/N=C(\N)c2ccc(C(C)(C)C)cc2)no1	none (no result: STAT1 blocker, STAT3 inh-1)
O=C(CC(Nc1ccccc1Cl)C(=O)O)c1ccccc1 (stereo not given)	HSF1 inhib inconclusive, STAT3 inh-1 62 | STAT3 inh-2 inactive | NFkB inh 2 inactive | STAT1 inh 2 inactive
O=c1c2ccccc2nc(N/N=C/c2c(O)ccc3ccccc23)n1O	STAT3 inh-1 46, TRAIL sens C8 71 | STAT3 inh-2 inactive | NFkB inh 2 21 | STAT1 inh 2 inactive
CCc1nc2ccc(C(=O)NCCc3ccccn3)cn2c1N(C)Cc1ccc(N(C)C)cc1	none (no result: PPC-1+TRAIL kill, STAT1 blocker, HSP90 refold inh, HSF1 inhib, STAT3 inh-1)
N#Cc1ccc(CSc2ccc(S(=O)(=O)N3CCCCCC3)cn2)cc1	none (no result: PPC-1+TRAIL kill, STAT1 blocker, HSP90 refold inh, HSF1 inhib, STAT3 inh-1)
Cc1ccc(-c2cc3nc4c(c(=O)n3[nH]2)CCCC4)cc1	STAT3 inh-1 44, TRAIL sens C8 60 (no result: PPC-1+TRAIL kill) | STAT3 inh-2 inactive | NFkB inh 2 inactive | STAT1 inh 2 inactive
C=CCNc1nc(-c2c(C)nc3sccn23)cs1	none
CC(=O)Nc1ccc(Nc2nc3ccccc3nc2NS(=O)(=O)c2ccc(Cl)c([N+](=O)[O-])c2)cc1	none (no result: PPC-1+TRAIL kill, STAT1 blocker, HSP90 refold inh, HSF1 inhib, STAT3 inh-1)
S=C(NCc1ccco1)N1CCN(Cc2ccco2)CC1	none

Assay outcomes deposited in PubChem BioAssay by several laboratories.
